Measurements as given in PubChem BioAssay AID2496 (Sanford-Burnham Center for Chemical Genomics, 2010).
Calls of active or inactive are those of the source. No stated cut-off is given here; in the data, active means IC50 below about 40 µM; inactive means the rest.

test: HTRF spectral interference by compounds, SAR follow-up, artefact control, biochemical, fluorescence ratio (AID 2496); conditions: HTRF spectral interference counter-screen

Row | SMILES | IC50
1 | CC(/C=C/c1ccco1)=NNC(=O)c1cccnc1 | > 50 µM (inactive)
2 | Cc1ccc(S(=O)(=O)N(C)C)cc1NC(=O)c1cc(-c2ccco2)nc2ccccc12 | > 50 µM (inactive)
3 | CCCc1ccc(/C=C2\C(=O)c3ccccc3C(O)=C2C(=O)OCC)cc1 | > 50 µM (inactive)
4 | CCNC(=O)COC(=O)c1cc(-c2ccco2)nc2ccccc12 | > 50 µM (inactive)
5 | O=C(CSc1ccc(Cl)cc1)Nc1cccc(-c2nc3ccccc3[nH]2)c1 | 12.8 µM (active)
6 | O=C(NC1CCCC1)c1ccc2nc(-c3ccco3)c(-c3ccco3)nc2c1 | > 50 µM (inactive)
7 | CN(C(=O)COC(=O)c1cc(-c2ccco2)nc2ccccc12)C1CCS(=O)(=O)C1 (configuration not stated) | 26.6 µM (active)
8 | Nc1ccc(-c2nc3c(Cl)c(N)ccc3[nH]2)cc1 | 5.59 µM (active)
9 | O=C(Nc1ccc2nc(-c3ccco3)c(-c3ccco3)nc2c1)N1CCOCC1 | 7.32 µM (active)
10 | O=C(COC(=O)c1c2c(nc3ccccc13)/C(=C/c1ccco1)CC2)NC1CCCC1 | 4.42 µM (active)
11 | CC(=O)Oc1ccc(N2C(=O)C3C(C2=O)C2(C)C=CC3(C)O2)cc1 (configuration not stated) | 2.86 µM (active)
12 | CC(=O)NS(=O)(=O)c1ccc(NC(=O)/C=C/c2ccc(C)o2)cc1 | > 50 µM (inactive)
13 | Nc1c(C(=O)NC2CC2)sc2nc3c(c(-c4ccco4)c12)CC/C3=C/c1ccco1 | 2.98 µM (active)
14 | CCOC(=O)c1sc2nc(-c3ccco3)c3c(c2c1N)CC(C)(C)OC3 | > 50 µM (inactive)
15 | CCOC(=O)N1CCN(C(=O)c2ccc3nc(-c4ccco4)c(-c4ccco4)nc3c2)CC1 | 6.55 µM (active)
16 | CCN(CC)CCNC(=O)c1cc(-c2ccco2)nc2ccccc12 | 19.8 µM (active)
17 | COc1ccc(NC(=O)c2cc(-c3ccco3)nc3ccccc23)cc1S(=O)(=O)N1CCOCC1 | 37.2 µM (active)
18 | Cc1ccc(/C=C/C(=O)NCc2ccc(S(N)(=O)=O)cc2)o1 | > 50 µM (inactive)
19 | COc1ccc(CCNC(=O)c2cc(-c3ccco3)nc3ccccc23)cc1 | 15 µM (active)
20 | CCCCc1ccc(/C=C2\C(=O)c3ccccc3C(O)=C2C(=O)OCC)cc1 | 4.14 µM (active)
21 | Nc1ncnc2oc(-c3ccco3)c(-c3ccco3)c12 | > 50 µM (inactive)
22 | CN(CCC#N)C(=O)COC(=O)c1c2c(nc3ccccc13)/C(=C/c1ccco1)CC2 | 8.9 µM (active)
23 | CC(/C=C/c1ccco1)=NNC(=O)c1cc(C)[nH]n1 | > 50 µM (inactive)
24 | O=C(NN=Cc1ccc(F)cc1)c1cc(-c2ccco2)nc2ccccc12 | > 50 µM (inactive)
25 | CNc1nc(-c2ccccc2)[n+](-c2ccc(C)cc2)s1 | > 50 µM (inactive)
26 | CCN(CC)C(=O)COC(=O)c1cc(-c2ccco2)nc2ccccc12 | 16.4 µM (active)
27 | Cc1ccc(/C=C/C(=O)N2CCN(c3ncccn3)CC2)o1 | > 50 µM (inactive)
